This is a sample that favours compounds with a hit; in the whole collection about 21% have one here.
TDP1 cell CPT: growth inhibition of DT40 Tdp1-/-;hTDP1 cells with camptothecin (screen for TDP1 inhibitors); Potency, µM (doses to about 46.2 µM), for the others: at the top dose activity change, negative = growth inhibition, most hits filed as inhibitors; chicken DT40 Tdp1-/-;hTDP1 cells + 20 nM CPT, ATP luminescence, 48 h; AID 686979; 420,000 compounds, 12% hits; note: potency is the fitted concentration of half-maximal effect; % is set by controls: 0 for no effect and ±100 for the full control effect; nearly all actives have a fitted effect of over 55% in size
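Chicken DT40 Tdp1-/- cells stably complemented with human TDP1 were seeded at 400 cells/well in medium containing 20 nM camptothecin, exposed to pin-transferred compounds, and grown at 37 °C for at least 48 hr. Viability was read as ATP luminescence.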
D3 ag: D3 dopamine receptor (human) agonism | P35462 | D3R DiscoveRx beta-arrestin cells, luminescence, 90 min | max activation, % | 410,000 compounds, 0.58% hits | AID 652048; in the data active = max activation above about 30%; note: 0% is about no effect
Target sequence (P35462 whole entry, looked up): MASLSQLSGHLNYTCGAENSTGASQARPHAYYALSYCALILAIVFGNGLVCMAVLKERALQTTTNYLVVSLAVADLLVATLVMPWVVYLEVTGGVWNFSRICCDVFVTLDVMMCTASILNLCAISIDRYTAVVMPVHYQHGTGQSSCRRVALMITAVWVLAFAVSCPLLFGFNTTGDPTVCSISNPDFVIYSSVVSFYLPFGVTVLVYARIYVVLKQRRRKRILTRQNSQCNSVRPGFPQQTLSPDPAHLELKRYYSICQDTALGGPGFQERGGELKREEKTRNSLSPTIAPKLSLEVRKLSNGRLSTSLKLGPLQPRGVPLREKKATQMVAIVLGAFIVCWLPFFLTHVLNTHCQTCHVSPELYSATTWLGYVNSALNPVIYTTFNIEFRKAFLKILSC
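Cells at 1500/well, incubated overnight, then treated with pinned compounds (dopamine as control) for 90 min at 37 degrees C. DiscoveRx reagent added for 30 - 60 minutes at room temperature; luminescence read.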
D3 antag: D3 dopamine receptor (human) antagonism | P35462 | D3R cells, DiscoveRx beta-arrestin luminescence, antagonist mode; active compounds read low | max response, negative = inhibition, % | 360,000 compounds, 2.5% hits; in the data active = max response below about -50%; inconclusive = no clear call, values can overlap the other calls; note: % is set by controls: 0 for no effect and ±100 for the full control effect
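Cells expressing the human receptor were seeded at 1500 cells/well, incubated overnight at 37 degrees C in 5% CO2, then exposed to library compounds with dopamine controls for 90 minutes at 37 degrees C before luminescent detection.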
IL-1B inflam inh: inflammasome signaling inhibition, IL-1 beta readout | THP-1 LPS/ATP IL-1B secretion, AlphaLISA, 16 h; active compounds read low | activity change, % at 57.5 µM | 360,000 compounds, 4.7% hits | AID 743279; in the data active = activity change below about -50%; inconclusive = mostly about -30% to -49%; note: % is set by controls: 0 for no effect and ±100 for the full control effect
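Secreted IL-1B measured by AlphaLISA bead assay after 16 h compound exposure of THP-1 cells; compounds (final up to 57.5 uM) added 1 h before LPS (250 ng/mL) and ATP (1.25 mM) stimulation; lower signal means less secretion.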
ClpP mod: qHTS Assay for Activators of ClpP; purified B. subtilis ClpP, FRET peptide cleavage, 20 min; Potency, µM (top dose mostly 57.5 µM), for inactives: top-dose activity change, negative = active; 340,000 compounds, 1.9% hits; ATP-dependent Clp protease proteolytic subunit (Bacillus subtilis (strain 168)), P80244; active = well fitted falling curve with a large enough effect; inconclusive = small, poorly fitted or top-dose-only effect; inactive = no such curve, though single readings can be large or run the other way; note: potency is the fitted concentration of half-maximal effect; the source files actives as falling curves though it sought activators and does not explain the sign; nearly all actives have a fitted effect of over 65% in size
Target sequence (P80244 whole entry, looked up): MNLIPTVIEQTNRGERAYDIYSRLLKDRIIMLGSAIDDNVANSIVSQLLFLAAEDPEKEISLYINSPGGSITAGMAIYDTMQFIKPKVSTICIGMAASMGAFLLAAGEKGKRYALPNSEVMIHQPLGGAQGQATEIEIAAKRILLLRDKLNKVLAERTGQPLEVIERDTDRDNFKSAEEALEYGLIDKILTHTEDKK
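FRET quenching reversal measured ClpP activation: 10 microg/mL B. subtilis ClpP at pH 8 with the FRET-FV decapeptide, read at 430 nm after 320 nm excitation. The 20-min minus 0-min signal was scaled between DMSO/no-enzyme wells and ADEP (5.8 microM final).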
TDP1 cell noCPT: qHTS for Inhibitors of human tyrosyl-DNA phosphodiesterase 1 (TDP1): qHTS in cells in absence of CPT; 420,000 compounds, 15% hits; DT40 Tdp1-/- hTDP1 cells, no CPT, ATP luminescence, 48 h; Potency, µM (series often up to 46.2 µM), inactives show at the highest dose activity change, negative = growth inhibition, usual class: inhibitors; note: potency is the fitted concentration of half-maximal effect; % is set by controls: 0 for no effect and ±100 for the full control effect; nearly all actives have a fitted effect of over 55% in size
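Cells were dispensed at 400 per well, compounds added by pin tool, plates incubated ≥48 hr at 37 °C, then CellTiter-Glo added for 30 min at room temperature before luminescence reading. Line: DT40 Tdp1-/- complemented with hTDP1; camptothecin omitted.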
* hit, by the source's call. Unless noted, calls come from the whole dose curve; as a rule, active = well fitted inhibition curve with a large enough effect; inconclusive = small, poorly fitted or top-dose-only effect; inactive = flat fitted curve, though single readings scatter.

How did O=C(Nc1ccc(Br)cc1F)c1ccc2nc(CCc3ccccc3)oc2c1 do in these assays?
TDP1 cell CPT: 7.3µM*; D3 ag: -19; ClpP mod: 0%; TDP1 cell noCPT: 12µM*

How did COc1ccc(-c2nc(CCNC(=O)c3c(F)cccc3Cl)cs2)cc1 do in these assays?
TDP1 cell CPT: inconclusive; D3 ag: 5; ClpP mod: 4%; TDP1 cell noCPT: inconclusive

How did CCN1CCN(c2ccc(S(=O)(=O)N3CCCCC3)cc2NC(=O)c2ccc(C)o2)CC1 do in these assays?
TDP1 cell CPT: inconclusive; D3 ag: -1; D3 antag: -8; IL-1B inflam inh: -25; ClpP mod: -1%; TDP1 cell noCPT: inconclusive

What do the screens show for `COc1ccccc1CCn1c(=O)c(-c2cc(F)cc(F)c2)nc2cncnc21`?
TDP1 cell CPT: -9%; TDP1 cell noCPT: -4%

What do the screens show for `Cc1ccc(NC(=O)CSc2nnc(Cc3ccccc3)c(=O)[nH]2)c(C)c1`?
TDP1 cell CPT: -23%; D3 ag: -6; D3 antag: -8; IL-1B inflam inh: 23; TDP1 cell noCPT: inconclusive

What do the screens show for `CC(=O)N1CCc2cc3nc(C)cc(C)c3cc21`?
TDP1 cell CPT: -29%; D3 ag: -3; D3 antag: inconclusive; IL-1B inflam inh: -2; ClpP mod: 25µM*; TDP1 cell noCPT: -26%

Results for Cc1noc(/C=C/N(C)C)c1S(=O)(=O)N1CCCC(C(=O)NCCC2=CCCCC2)C1 (stereo not given) ?
TDP1 cell CPT: 21µM*; D3 ag: -2; D3 antag: 0; IL-1B inflam inh: -28; ClpP mod: -1%; TDP1 cell noCPT: 16µM*

How did O=[N+]([O-])c1ccc(-c2nn(-c3ccccc3)cc2/C=N/n2c(-c3ccncc3)n[nH]c2=S)cc1 do in these assays?
TDP1 cell CPT: inconclusive; D3 ag: 2; D3 antag: 3; IL-1B inflam inh: 17; TDP1 cell noCPT: 18µM*

Results for Cc1cc(C)c(S(=O)(=O)N2CCN(C(=O)CN3C(=O)NC4(CCCC4)C3=O)CC2)c(C)c1 ?
TDP1 cell CPT: -1%; D3 ag: 6; D3 antag: 22; IL-1B inflam inh: -1; ClpP mod: 35µM*; TDP1 cell noCPT: 0%

Results for CN(C(=O)c1cccc(NC(=O)Cc2cccc(NC(=O)C3CCN(C(=O)CCc4ccccc4)CC3)c2)c1)C1CC1 ?
TDP1 cell CPT: -96%; D3 ag: 40*; D3 antag: 10; IL-1B inflam inh: -17; ClpP mod: -1%; TDP1 cell noCPT: 23µM*

Results for O=[N+]([O-])c1cccc(-c2cc3ccccc3[nH]2)c1 ?
TDP1 cell CPT: -19%; D3 ag: 5; D3 antag: 3; IL-1B inflam inh: 23; ClpP mod: 0%; TDP1 cell noCPT: -7%

What do the screens show for `COc1cc2ccccc2cc1C(=O)N1CC(C)CC(C)C1` (stereo not given)?
TDP1 cell CPT: inconclusive; D3 ag: -11; D3 antag: -15; IL-1B inflam inh: -10; ClpP mod: -16%; TDP1 cell noCPT: inconclusive

How did Cc1ccc(C)c(S(=O)(=O)NCc2ccc(C(=O)N3CCC(Cc4ccccc4)CC3)cc2)c1 do in these assays?
TDP1 cell CPT: inconclusive; D3 ag: 4; D3 antag: -8; IL-1B inflam inh: -57*; ClpP mod: 0%; TDP1 cell noCPT: inconclusive

How did COc1ccc(S(=O)(=O)NCC(c2cccnc2)N2CCN(c3ccccc3)CC2)cc1C (stereo not given) do in these assays?
TDP1 cell CPT: inconclusive; D3 ag: 6; D3 antag: 11; IL-1B inflam inh: -5; ClpP mod: -3%; TDP1 cell noCPT: inconclusive

What do the screens show for `O=C(C1CCCN(S(=O)(=O)c2cccc3nonc23)C1)N1CCN(c2cccc(C(F)(F)F)c2)CC1` (stereo not given)?
TDP1 cell CPT: 15µM*; D3 ag: -8; ClpP mod: -2%; TDP1 cell noCPT: 12µM*

What do the screens show for `Cc1ccccc1Cn1c(-c2cccs2)nc2ccccc21`?
TDP1 cell CPT: inconclusive; D3 ag: 2; ClpP mod: inconclusive; TDP1 cell noCPT: 16µM*

Results for CC1CCCC(C)N1C(=O)COC(=O)C(Cc1ccccc1)NC(=O)c1cccs1 (stereo not given) ?
TDP1 cell CPT: inconclusive; D3 ag: -7; D3 antag: -8; IL-1B inflam inh: 14; ClpP mod: -4%; TDP1 cell noCPT: -1%

Results for CC(=O)c1c(N2CCCCC2)nc(=S)n(Cc2ccccc2)c1C ?
TDP1 cell CPT: 26µM*; D3 ag: 0; D3 antag: 19; IL-1B inflam inh: -18; ClpP mod: 1%; TDP1 cell noCPT: inconclusive

What do the screens show for `Cc1ccc(-c2nn(-c3ccccc3)cc2C=C2C(=O)CC(C)(C)CC2=O)cc1`?
TDP1 cell CPT: 15µM*; D3 ag: 2; D3 antag: 0; IL-1B inflam inh: -30; ClpP mod: 1%; TDP1 cell noCPT: inconclusive

What do the screens show for `COc1ccc(S(=O)(=O)NCC(=O)N(CC(=O)NCc2ccco2)C2CCCC2)cc1`?
TDP1 cell CPT: -1%; D3 ag: 22; D3 antag: -2; IL-1B inflam inh: -7; ClpP mod: 2%; TDP1 cell noCPT: -7%

Results for COc1ccc2[nH]c(=O)c(CNc3ccccc3C)cc2c1 ?
TDP1 cell CPT: 9.2µM*; D3 ag: -13; D3 antag: -10; IL-1B inflam inh: 40; TDP1 cell noCPT: 23µM*

What do the screens show for `COC(=O)c1ccc(CSc2nnc(CS(=O)Cc3ccc(Br)cc3)n2-c2ccccc2)cc1` (stereo not given)?
TDP1 cell CPT: 7.3µM*; D3 ag: 1; D3 antag: 9; IL-1B inflam inh: -11; ClpP mod: 1%; TDP1 cell noCPT: 13µM*

How did O=C(CCS(=O)(=O)c1ccc(F)cc1)Nc1nccs1 do in these assays?
TDP1 cell CPT: inconclusive; D3 ag: 2; D3 antag: 19; IL-1B inflam inh: 8; ClpP mod: -3%; TDP1 cell noCPT: inconclusive

Screening data (PubChem BioAssay)
